From PubChem BioAssay (NCI)
About 83,000 compounds went through this panel and 20% of them were active in at least one assay; those are over-represented in the sample as a whole.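 Testing used 96-well plates and a 48-hour single-concentration exposure. Example: -40 means 40% of the starting cells died.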 Values without a mark were called inactive. Activity calls are given as the source filed them.

system: OVCAR-4 ovarian; assay: NCI-60 one-dose screen, 48 h (100 = growth as untreated, 0 = no growth, -100 = all killed); details: 10 µM unless noted
Experimental: Growth inhibition of the OVCAR-4 human tumor cell line is measured as a screen for anti-cancer activity. Cells are grown in 96 well plates and exposed to the test compound for 48 hours. Compounds are tested at a single concentration, which is 10^-5 M for most compounds. The reported endpoint is percent growth (GI% or GIPRCNT), where numbers from 0 - 100% represent growth inhibition, and numbers from -100% - 0 represent cell death. For example, a value of 40 represents 60% growth inhibition. A value of 0 means no net growth occurred over the course of the experiment. A value of -40 indicates 40% of cells at the beginning of the experiment died by the end of the experiment. A value of -100 means all cells are dead at the end of the experiment.
NCI-60 Human Tumor Cell Lines Screen was performed using the standard one-dose NCI protocol, which is described in more detail at https://dtp.cancer.gov/discovery_development/nci-60/default.htm.
Compounds with GIPRCNT values below 10 were considered active. Activity score was based on GIPRCNT using the following formula: […]
Score is 0 for GIPRCNT values of 100 or above, 50 for GIPRCNT values of 0, and 100 for GIPRCNT values of -100.

SMILES | growth
Cc1sc(N=Nc2ccc(N(C)C)cc2)[n+]([O-])c1C | 94.2%
COc1cc(Cn2c(-c3nonc3N)nc3ccccc32)ccc1C | 62.6%
COc1cc(CNC(=O)CSc2nc3ccccc3c(=O)n2Cc2cc(OC)c(OC)c(OC)c2)cc(OC)c1OC | 103%
O=P([O-])(O)OP(=O)([O-])O.[NH-][C@H]1CCCC[C@@H]1[NH-].[OH-].[OH-].[Pt+4] | 109%
O=C(Nc1ccc(I)cc1)c1cc([N+](=O)[O-])ccc1O | 30.3%
OC1CC2c3ccccc3C1c1ccccc12 (stereo not given) | 100%
C=C1C(=O)O[C@H]2[C@H]1CC/C(Cn1cc(-c3ccc(N)cc3)nn1)=C\CC[C@@]1(C)O[C@@H]21 | 13.6%
Cc1cccc2cc(/C=C/C(=O)/C=C/c3ccc(Cl)cc3)c(=O)[nH]c12 | 58%
N#Cc1c(NC(=O)c2ccc([N+](=O)[O-])o2)[n+]([O-])c2cc(F)c(F)cc2[n+]1[O-] | 102%
O=C(Nc1ccc(Cl)cc1)c1cc(-c2ccc(F)cc2)c2sc(=O)[nH]c2n1 | -0.62% (active)
Cc1ccc(Cn2c(-c3cccs3)nc3ccccc32)cc1 | 76.6%
COC12CC(=O)C(C(C)=O)=C(O)C1(C)c1c(O)c(C)c(O)c(C(C)=O)c1O2 (stereo not given) | 85.9%
CCC(c1cccc(Br)c1)C(C(=O)O)c1ccc(OC)cc1 (stereo not given) | 114%
C=CCn1c(C)nc2ccc(Nc3nc(Nc4ccc(F)cc4)nc4ccccc34)cc21 | 48.3%
c1ccn2nnnc2c1 | 103%
CC1=NN2C(=NC3=C(CCC/C3=C\c3ccc(Cl)cc3)C2c2ccc(Cl)cc2)S1 (stereo not given) | 86.8%
C=C1C(=O)O[C@H]2[C@H]1CC/C(COC(=O)NCCc1cccc(OC)c1)=C\CC[C@@]1(C)O[C@@H]21 | 39.9%
COc1ccc([N+](=O)[O-])c(/C=C/C(=O)c2ccccn2)c1 | 72.2%
COC(=O)c1ccc(C)cc1 | 105%
Cc1ccc(S(=O)(=O)N2CCC(C(=O)Nc3ccc(F)cc3F)CC2)cc1 | 83.7%

SMILES | growth
CN(C)c1ccc(/C=C\N=Nc2ccc(Br)cc2)cc1 | 65%
O=C(O)c1ccc(-n2cc(CNc3ccc(C(F)(F)F)cc3)c(-c3ccccc3)n2)cc1 | 95.4%
Nc1nn2cc(-c3ccc(Cl)s3)nc2c2ccccc12 | 87.5%
C#CCN1C(=O)/C(=c2\sc3n(c2=O)NC2C(N=3)N(CC)C(=O)N2CC)c2ccccc21 (stereo not given) | 51.9%
CC/C=C\C/C=C\C[C@H](O)C/C=C1/C(=O)C=C[C@H]1C/C=C\CCC(=O)OC | 43.3% [8.25 µM]
CSc1ccccc1C#C/C=C\C#Cc1ccccc1N1CCCC1=O | 59.7%
COC1=CC(c2ccc[nH]2)=N/C1=C\c1[nH]c(C)c(C(=O)CCCCC(=O)NCc2ccccc2)c1C | 50.8%
CCCCCCCCCCCCOB(OCCCCCCCCCCCC)OCCCCCCCCCCCC | 121%
COc1ccc(S(=O)(=O)N2CCN(c3cc4c(cc3F)c(=O)c(C(=O)O)cn4C3CC3)CC2)c(OC)c1 | 101%
CC(C)(C)OC(=O)N[C@@H](Cc1ccccc1)C(=O)N(Cc1ccccc1)C1(C(=O)NCc2ccccc2)CCN(Cc2ccccc2)CC1 | 24.2%
COc1ccc(C2CC(=O)Nc3c2c(C)nn3-c2nc3ccccc3[nH]2)cc1OC (stereo not given) | 62%
COc1cc(Cn2c(SCCC(=O)Nc3ccc(F)cc3)nc3ccccc3c2=O)cc(OC)c1OC | 85%
CC[C@H](C)[C@H]1NC(=O)[C@@H](N[C@](C)(O)[C@@H](N)CC(C)C)[C@@H](C)OC(=O)[C@H](Cc2ccc(OC)cc2)N(C)C(=O)[C@@H]2CCCN2C(=O)[C@H](CC(C)C)NC(=O)[C@@H](C)C(=O)[C@H](C(C)C)OC(=O)C[C@@H]1O | -6.08% (active)
Clc1ccc(-c2nc(-c3ccco3)cn3ccnc23)cc1 | 41.3%
CC1=C(C#N)C(C)(C)C(C#N)=C(C)N1 | 99.2%
COc1cccc(NC(=O)c2sc3nc4c(cc3c2N)CCCC4)c1 | 72.1%
Cc1c(C2=NNC(c3ccc4c(c3)OCO4)C2)[n+]([O-])c2ccccc2[n+]1[O-] (stereo not given) | 76.3%
CCN(C(=O)c1cc2ncccc2[nH]1)[C@H]1CCC[C@@H](NCc2cccc(F)c2)C1 | 104%
CCn1cc(C(=O)O)c(=O)c2cc(F)c(N3CCN(S(=O)(=O)c4ccc(Cl)cc4Cl)CC3)cc21 | 129%
CCN(CC)c1cc(/C=C/c2ccc(OC)c(OC)c2)nc2cc(F)c(F)cc12 | 87.2%
